From PubChem BioAssay (NCATS)
Results filed as inconclusive are left out. The source made the active and inactive calls. Unless noted, calls follow the shape of the dose curve; as a rule, active = well fitted curve in the direction sought with a large enough effect; inconclusive = small, poorly fitted or top-dose-only effect, or another doubt; inactive = no such curve, though single readings can be large; an effect the other way counts as inactive or inconclusive.

Tests used:
[1] = target: Lysosomal acid glucosylceramidase (Homo sapiens) (UniProt P04062); assay: Glucocerebrosidase-p2 (AID 348; in the data active = potency below about 10 µM; also: potency is read from the fitted curve at half-maximal effect); conditions: purified GBA, blue fluorogenic substrate, 40 min
Chain of Lysosomal acid glucosylceramidase (Homo sapiens) (P04062 whole entry, looked up): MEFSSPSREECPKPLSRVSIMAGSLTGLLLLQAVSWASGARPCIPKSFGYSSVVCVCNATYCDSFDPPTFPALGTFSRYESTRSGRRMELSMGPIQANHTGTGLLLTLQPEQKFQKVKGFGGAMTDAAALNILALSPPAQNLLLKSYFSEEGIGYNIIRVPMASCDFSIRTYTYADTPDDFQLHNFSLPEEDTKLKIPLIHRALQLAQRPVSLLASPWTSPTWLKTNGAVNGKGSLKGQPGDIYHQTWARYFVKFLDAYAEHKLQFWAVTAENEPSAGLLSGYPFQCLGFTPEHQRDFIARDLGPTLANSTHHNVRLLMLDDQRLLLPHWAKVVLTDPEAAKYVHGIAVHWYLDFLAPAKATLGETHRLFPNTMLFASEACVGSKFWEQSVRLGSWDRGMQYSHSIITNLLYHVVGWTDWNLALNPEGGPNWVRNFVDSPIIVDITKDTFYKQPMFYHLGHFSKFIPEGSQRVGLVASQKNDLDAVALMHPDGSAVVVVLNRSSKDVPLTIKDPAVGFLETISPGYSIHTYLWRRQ
Method in brief: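 Normal human glucocerebrosidase (0.2 nM) with blue fluorogenic substrate (80 uM final) in citrate/phosphate pH 5.9 with 10mM sodium taurocholate, 0.01% tween-20; 40 min RT, NaOH/glycine stop; fluorescence Ex 365/Em 440; AC50 from a titration from 0.6 nM upwards.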

[2] = target: Cytochrome P450 1A2 (Homo sapiens) (UniProt P05177); assay: p450-cyp1a2 (AID 410; calls by dose curve; also: potency is read from the fitted curve at half-maximal effect;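 as to activity change, negative = inhibition: -100% = full effect of reference inhibitor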); conditions: recombinant CYP1A2, luciferin-ME demethylation, luminescence; series mostly up to 57 µM
Chain of Cytochrome P450 1A2 (Homo sapiens) (P05177 whole entry, looked up): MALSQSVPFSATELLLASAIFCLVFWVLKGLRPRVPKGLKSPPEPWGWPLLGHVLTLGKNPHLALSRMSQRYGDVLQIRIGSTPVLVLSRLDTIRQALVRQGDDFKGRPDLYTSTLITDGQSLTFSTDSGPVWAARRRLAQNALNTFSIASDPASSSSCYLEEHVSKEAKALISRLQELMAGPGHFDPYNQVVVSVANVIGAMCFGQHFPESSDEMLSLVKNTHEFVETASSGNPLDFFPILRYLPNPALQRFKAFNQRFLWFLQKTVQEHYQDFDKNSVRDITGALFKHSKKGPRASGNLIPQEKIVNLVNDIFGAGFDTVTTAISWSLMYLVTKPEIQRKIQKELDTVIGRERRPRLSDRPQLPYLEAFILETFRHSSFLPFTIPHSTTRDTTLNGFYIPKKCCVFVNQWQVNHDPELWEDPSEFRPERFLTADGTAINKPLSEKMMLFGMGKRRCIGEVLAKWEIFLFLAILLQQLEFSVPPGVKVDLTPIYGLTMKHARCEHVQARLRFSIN
Method in brief: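 Luminescent demethylation readout: Luciferin-ME (100uM, equal to Km) turned over by 20nM CYP1A2 for 60 min at room temperature after NADPH regeneration addition, following 10 min compound preincubation. Normalization used 57 uM furafylline as full inhibition.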

[3] = NFAT Signaling Pathway (AID 444; active = well fitted curve in either direction with a large enough effect, not every such curve was filed as active;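 also: carbachol stimulus at about its EC50 of 1 µM final; % is scaled to controls: 0 for no effect and ±100 for the full control effect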); conditions: Jurkat NFAT-bla M1, carbachol, beta-lactamase ratio, 5 h; at 7.69 µM (top of the series) unless noted
Method in brief: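 Jurkat cells carrying an NFAT-driven β-lactamase reporter and co-transfected muscarinic M1 receptor were treated with compound plus carbachol (1 uM final, an EC50 level) for 5 h at 37 °C. CCF4 loading followed for 1 h at RT; 460/530 nm ratio gave %activity.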

[4] = Stat Signaling Pathway (AID 446; active = well fitted curve in either direction with a large enough effect, not every such curve was filed as active;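 also: ME-180 cervical cancer cells given 40 pM IL-6 alongside compound; SIE-controlled beta-lactamase reporter measured as 460/530 nm FRET emission ratio; % is scaled to controls: 0 for no effect and ±100 for the full control effect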); conditions: ME-180 SIE beta-lactamase reporter, IL-6 stimulated, 5 h; at 7.69 µM (top of the series) unless noted
Method in brief: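 Overnight-plated ME-180 cells bearing a STAT Inducible Element beta-lactamase reporter; 5 h co-exposure to compound and 40 pM IL-6; values normalized to 300 pM IL-6 and 125 nM JAK inhibitor controls.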

[5] = target: Glucocorticoid receptor (Homo sapiens) (UniProt P04150); assay: GR-GFP Redistribution (AID 450;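 active = compounds whose dose series gives a full or clear partial fitted curve of increased nuclear translocation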; also: potency is read from the fitted curve at half-maximal effect); conditions: U2OS GR-GFP nuclear translocation, laser cytometry, 2 h
Chain of Glucocorticoid receptor (Homo sapiens) (P04150 whole entry, looked up, the tested form may be a part): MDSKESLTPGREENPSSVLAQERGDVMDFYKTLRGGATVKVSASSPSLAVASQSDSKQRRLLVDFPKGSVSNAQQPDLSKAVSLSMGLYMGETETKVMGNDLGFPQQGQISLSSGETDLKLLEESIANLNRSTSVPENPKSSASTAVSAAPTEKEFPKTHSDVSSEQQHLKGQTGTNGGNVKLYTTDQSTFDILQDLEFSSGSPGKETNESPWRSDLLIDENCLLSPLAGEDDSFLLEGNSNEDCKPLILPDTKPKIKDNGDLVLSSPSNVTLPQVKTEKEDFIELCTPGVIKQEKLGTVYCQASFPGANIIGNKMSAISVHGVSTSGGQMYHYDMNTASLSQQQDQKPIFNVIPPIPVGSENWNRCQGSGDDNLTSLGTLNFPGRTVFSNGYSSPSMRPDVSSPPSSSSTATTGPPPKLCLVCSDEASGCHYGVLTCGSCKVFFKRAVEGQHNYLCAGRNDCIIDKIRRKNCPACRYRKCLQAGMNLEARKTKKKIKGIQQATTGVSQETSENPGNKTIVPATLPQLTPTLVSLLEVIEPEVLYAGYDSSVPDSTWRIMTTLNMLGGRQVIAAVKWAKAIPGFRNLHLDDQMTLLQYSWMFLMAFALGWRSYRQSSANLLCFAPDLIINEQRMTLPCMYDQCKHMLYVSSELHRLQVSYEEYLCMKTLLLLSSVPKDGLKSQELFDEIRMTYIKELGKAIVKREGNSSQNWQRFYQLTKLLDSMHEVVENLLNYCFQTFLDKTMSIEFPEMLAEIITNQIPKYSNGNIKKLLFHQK

[6] = target: Glucocorticoid receptor (Homo sapiens) (UniProt P04150); assay: GR-EFC Redistribution (AID 451; calls by dose curve; also: potency is read from the fitted curve at half-maximal effect); conditions: CHO-K1 GR-EFC translocation, beta-gal luminescence, 2 h
Method in brief: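 CHO-K1 cells stably expressing nuclear-localized β-gal enzyme acceptor and GR fused C-terminally to the enzyme donor fragment; ligand-driven nuclear translocation restores β-gal by complementation. Compounds titrated up to 46 uM final, 2 h at 37 °C; luminescence read.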

[7] = target: Mitogen-activated protein kinase 10 (Mus musculus) (UniProt Q61831); assay: JNK3 AlphaScreen Assay (AID 530; active = well fitted curve in either direction with a large enough effect, not every such curve was filed as active;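 also: kinase came from lysate of stimulated human HepG2 cells; signal reports phosphorylation of biotinylated GST-cJun 1-79 at Ser73 with 10 µM ATP; % is scaled to controls: 0 for no effect and ±100 for the full control effect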); conditions: JNK3 lysate, c-Jun phosphorylation; series mostly up to 57.1 µM
Method in brief: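 Phosphorylation of biotinylated GST-cJun(1-79) at Ser73 is measured by AlphaScreen proximity luminescence. Enzyme is JNK3 in HepG2 lysates activated with interleukin-1beta and tumor necrosis factor alpha; ATP is 10 uM final.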

[8] = target: 3',5'-cyclic-AMP phosphodiesterase 4B (Homo sapiens) (UniProt Q07343); assay: qHTS Assay for Inhibitors of PDE-IV (AID 607; active = well fitted activation curve with a large enough effect in the main read-out, with a control signal flat, not every such curve was filed as active; also: % of control where 0% means no effect); conditions: HEK293 ACTOne CNG channel cells, membrane potential fluorescence; series mostly up to 22.9 µM
Chain of 3',5'-cyclic-AMP phosphodiesterase 4B (Homo sapiens) (Q07343 whole entry, looked up): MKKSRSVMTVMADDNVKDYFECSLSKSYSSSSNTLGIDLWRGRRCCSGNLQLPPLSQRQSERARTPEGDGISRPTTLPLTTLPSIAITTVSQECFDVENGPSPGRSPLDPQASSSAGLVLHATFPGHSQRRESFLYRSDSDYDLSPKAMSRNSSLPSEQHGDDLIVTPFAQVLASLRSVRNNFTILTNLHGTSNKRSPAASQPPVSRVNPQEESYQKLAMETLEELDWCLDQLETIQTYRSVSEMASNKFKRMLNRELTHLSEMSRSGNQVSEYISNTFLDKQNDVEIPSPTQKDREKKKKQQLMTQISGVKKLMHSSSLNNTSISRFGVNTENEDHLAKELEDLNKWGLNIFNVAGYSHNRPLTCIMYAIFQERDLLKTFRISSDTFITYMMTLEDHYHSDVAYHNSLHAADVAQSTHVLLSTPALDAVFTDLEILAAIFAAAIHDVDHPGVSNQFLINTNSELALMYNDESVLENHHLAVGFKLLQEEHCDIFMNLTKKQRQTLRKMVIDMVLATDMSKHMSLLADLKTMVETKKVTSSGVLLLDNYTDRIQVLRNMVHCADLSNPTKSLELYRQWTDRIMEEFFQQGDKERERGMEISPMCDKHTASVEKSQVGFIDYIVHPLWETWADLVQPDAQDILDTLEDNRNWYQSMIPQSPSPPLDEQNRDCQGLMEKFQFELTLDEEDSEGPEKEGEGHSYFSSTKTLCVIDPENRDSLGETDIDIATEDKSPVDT
Method in brief: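 Live HEK293 cells with a modified cyclic nucleotide-gated (CNG) channel report intracellular cAMP via membrane-potential dye fluorescence (ex 535/em 590 nm). Endogenous PDE-IV was targeted. Compounds were tested at up to 22.9 uM final; RO 20-1724 100 uM served as control.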

[9] = target: Cytochrome P450 3A4 (Homo sapiens) (UniProt P08684); assay: qHTS Assay for Activators of Cytochrome P450 3A4 (AID 885); conditions: recombinant CYP3A4, Luciferin-PPXE luminescence, 60 min; series mostly up to 57.1 µM; also: nearly all actives have a fitted effect of over 65% in size
Chain of Cytochrome P450 3A4 (Homo sapiens) (P08684 whole entry, looked up): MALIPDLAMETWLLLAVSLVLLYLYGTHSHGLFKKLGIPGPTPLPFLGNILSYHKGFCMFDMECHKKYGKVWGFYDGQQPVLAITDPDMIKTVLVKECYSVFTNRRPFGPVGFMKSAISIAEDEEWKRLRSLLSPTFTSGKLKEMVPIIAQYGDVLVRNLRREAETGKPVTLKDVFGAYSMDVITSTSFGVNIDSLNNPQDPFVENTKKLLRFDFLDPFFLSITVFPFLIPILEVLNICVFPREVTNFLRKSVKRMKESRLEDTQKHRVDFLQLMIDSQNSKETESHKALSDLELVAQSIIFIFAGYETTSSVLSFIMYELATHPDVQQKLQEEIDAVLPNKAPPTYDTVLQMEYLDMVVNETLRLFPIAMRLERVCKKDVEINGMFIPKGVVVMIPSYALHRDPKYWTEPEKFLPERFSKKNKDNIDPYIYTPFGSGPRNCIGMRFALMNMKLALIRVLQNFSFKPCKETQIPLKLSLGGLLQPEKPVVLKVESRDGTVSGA
Method in brief: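 Using 20nM recombinant human CYP3A4 in potassium phosphate (200mM), substrate Luciferin-PPXE at 25uM, luminescent luciferin detection followed a 60-min RT NADPH reaction; data scaled to 57 uM ketoconazole.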

[10] = target: Cytochrome P450 2C19 (Homo sapiens) (UniProt P33261); assay: qHTS Assay for Inhibitors and Substrates of Cytochrome P450 2C19 (AID 899); conditions: recombinant CYP2C19, luciferin-H EGE luminescence; series mostly up to 57.1 µM; also: potency is read from the fitted curve at half-maximal effect; nearly all actives have a fitted effect of over 60% in size
Chain of Cytochrome P450 2C19 (Homo sapiens) (P33261 whole entry, looked up): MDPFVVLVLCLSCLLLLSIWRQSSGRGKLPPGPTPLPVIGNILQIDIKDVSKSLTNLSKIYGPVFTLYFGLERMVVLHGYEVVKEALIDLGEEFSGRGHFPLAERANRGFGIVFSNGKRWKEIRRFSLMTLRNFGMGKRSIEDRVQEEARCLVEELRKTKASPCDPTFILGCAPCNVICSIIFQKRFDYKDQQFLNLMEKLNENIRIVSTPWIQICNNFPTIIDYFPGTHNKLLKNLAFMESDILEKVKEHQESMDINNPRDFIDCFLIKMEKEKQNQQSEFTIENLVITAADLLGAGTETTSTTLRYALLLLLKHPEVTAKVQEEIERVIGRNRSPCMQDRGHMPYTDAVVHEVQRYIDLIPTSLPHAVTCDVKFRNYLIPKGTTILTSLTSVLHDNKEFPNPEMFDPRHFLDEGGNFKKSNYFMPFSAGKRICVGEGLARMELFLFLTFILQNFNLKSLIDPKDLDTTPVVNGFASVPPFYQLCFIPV
Method in brief: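 In 50mM KPO4, the reaction held 5nM enzyme and KM-level (10uM) Luciferin-H EGE; it ran 60 min at 37C after NADPH regeneration and a 10 min compound preincubation. Luminescence values were scaled to 57uM ketoconazole as complete inhibition.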

[11] = Confirmation and Secondary Assay for Modulators of Hemoglobin Beta Chain Splicing at IVS2 654 locus (AID 910); conditions: HeLa EGFP-654 splicing reporter, GFP fluorescence, 48 h; series mostly up to 38.3 µM;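 also: per-well total GFP intensity by laser scanning cytometry after 2-day treatment; % of control where 0% means no effect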
Method in brief: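 HeLa cells stably carrying EGFP interrupted by mutant beta-globin IVS2-654 intron (CMV-driven) were treated with compound for 2 days at 37C; corrected splicing was scored as total peak GFP intensity per well (488 nm excitation, 500-520 nm emission).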

[12] = Confirmation and Secondary Assay for Modulators of Hemoglobin Beta Chain Splicing at IVS2 705 locus (AID 930); conditions: HeLa EGFP-705 splicing reporter, GFP fluorescence, 48 h; series mostly up to 38.3 µM;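 also: HeLa cells stably expressing the EGFP-705 splicing reporter; GFP fluorescence per well restored by corrected splicing of the IVS2-705 intron in EGFP; % of control where 0% means no effect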
Method in brief: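 Assay measures total GFP intensity per well in HeLa EGFP-705 cells after 2 days with compound; mis-splicing normally truncates EGFP, so fluorescence indicates corrected splicing.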

[13] = qHTS Assay for Lipid Storage Modulators (AID 1519; calls by dose curve); conditions: Drosophila S3 cells, BODIPY lipid droplet/cell ratio, laser cytometry, cells loaded with oleic acid; for activity change, negative = inhibition: at 57.5 µM (top of the series)
Method in brief: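 Cells seeded at 5,000 per well were treated with compounds over a concentration series and loaded with oleic acid (400 uM, as added). Lipid droplet fluorescence (488 nm excitation, 500-530 nm channel) was read by laser-scanning cytometry and normalized to 20 uM Triacsin C.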

[14] = target: Ubiquitin carboxyl-terminal hydrolase 1 (Homo sapiens) (UniProt O94782); assay: Inhibitors of USP1/UAF1: Pilot qHTS (AID 504865); conditions: purified USP1/UAF1, Ub-rhodamine cleavage fluorescence; series mostly up to 54.9 µM;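 also: rhodamine fluorescence freed from ubiquitin-rhodamine substrate followed over time; top concentration of the series differs between compounds; % is scaled to controls: 0 for no effect and ±100 for the full control effect; nearly all actives have a fitted effect of over 35% in size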
Chain of Ubiquitin carboxyl-terminal hydrolase 1 (Homo sapiens) (O94782 whole entry, looked up): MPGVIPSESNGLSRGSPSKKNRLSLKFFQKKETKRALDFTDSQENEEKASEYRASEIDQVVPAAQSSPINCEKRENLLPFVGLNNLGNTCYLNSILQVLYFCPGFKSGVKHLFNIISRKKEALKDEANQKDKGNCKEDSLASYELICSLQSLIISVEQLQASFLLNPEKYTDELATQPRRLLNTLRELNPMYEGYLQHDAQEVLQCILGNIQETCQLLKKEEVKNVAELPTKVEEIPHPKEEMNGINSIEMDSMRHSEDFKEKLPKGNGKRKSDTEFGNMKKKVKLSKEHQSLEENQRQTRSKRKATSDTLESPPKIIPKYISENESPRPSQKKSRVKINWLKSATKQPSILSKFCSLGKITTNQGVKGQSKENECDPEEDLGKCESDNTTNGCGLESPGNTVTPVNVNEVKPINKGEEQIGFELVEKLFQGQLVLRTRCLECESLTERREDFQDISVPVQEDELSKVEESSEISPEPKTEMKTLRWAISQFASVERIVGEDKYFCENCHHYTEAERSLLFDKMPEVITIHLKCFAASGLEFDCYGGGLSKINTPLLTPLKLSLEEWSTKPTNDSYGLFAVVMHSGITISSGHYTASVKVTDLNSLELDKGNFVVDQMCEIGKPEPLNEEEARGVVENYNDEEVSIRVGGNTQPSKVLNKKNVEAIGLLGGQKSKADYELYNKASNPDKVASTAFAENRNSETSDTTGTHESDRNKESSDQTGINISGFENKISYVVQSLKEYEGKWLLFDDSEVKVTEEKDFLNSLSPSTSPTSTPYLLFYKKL
Method in brief: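 In 50mM HEPES pH 7.8 containing 0.5mM EDTA, 1mM TCEP, 0.1 mg/ml BSA and 0.01% Tween-20, 1nM USP1/UAF1 is exposed to compound for 15 min, then Ub-Rho (150nM final) is added and fluorescence is read over time.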

[15] = Primary qHTS for small molecule stabilizers of the endoplasmic reticulum resident proteome: Secreted ER Calcium Modulated Protein (SERCaMP) assay (AID 1508630); conditions: SH-SY5Y GLuc-SERCaMP (Gaussia luciferase released on ER calcium loss) secretion, thapsigargin, luminescence; series mostly up to 38.4 µM; also: % is scaled to controls: 0 for no effect and ±100 for the full control effect
Method in brief: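 The SH-SY5Y reporter protocol was run at 3 concentrations up to 38.3 uM (primary) or 11 concentrations (follow-up): 16 h compound, 100 nM thapsigargin for 4 h, then extracellular luciferase luminescence.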

[16] = target: Cytochrome P450 3A4 (Homo sapiens) (UniProt P08684); assay: qHTS Assay for Inhibitors and Substrates of Cytochrome P450 3A4 (AID 884); conditions: recombinant CYP3A4, Luciferin-PPXE luminescence; series mostly up to 57.1 µM; also: nearly all actives have a fitted effect of over 50% in size; also: potency is read from the fitted curve at half-maximal effect
Method in brief: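 Luminescent readout of luciferin produced by CYP3A4 (20 nM) dealkylation of Luciferin-PPXE, 25 uM (its KM). NADPH-driven reaction ran 60 min at RT after 10 min compound preincubation; data scaled to 57 uM ketoconazole as 100% inhibition.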

[17] = AP1 Signaling Pathway (AID 357; active = well fitted curve in either direction with a large enough effect, not every such curve was filed as active); conditions: ME-180 AP-1-bla reporter, EGF-induced, beta-lactamase ratio, 5 h; at 7.69 µM (top of the series) unless noted
Method in brief: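 Modulation of EGF-driven AP-1 transcription was assessed with a beta-lactamase reporter in ME-180 cells. Compound and EC50 EGF were co-incubated 5 hours at 37 °C before 2.5-hour CCF4 loading at room temperature and dual-emission reading.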

[18] = target: Cytochrome P450 2C9 (Homo sapiens) (UniProt P11712); assay: qHTS Assay for Inhibitors and Substrates of Cytochrome P450 2C9 (AID 883); conditions: recombinant CYP2C9, luciferin-H luminescence, 60 min; series mostly up to 57.1 µM; also: potency is read from the fitted curve at half-maximal effect; nearly all actives have a fitted effect of over 60% in size
Method in brief: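 CYP2C9 deoxyluciferin hydroxylation, 37C, 60 min with NADPH regeneration; 10nM enzyme, 100uM Luciferin-H (KM). Glo detection reagent stopped reaction; luminescence normalized to sulphaphenazole (57uM) full inhibition.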

[19] = target: Cytochrome P450 2D6 (Homo sapiens) (UniProt P10635); assay: qHTS Assay for Inhibitors and Substrates of Cytochrome P450 2D6 (AID 891); conditions: recombinant CYP2D6, luciferin-ME EGE luminescence; series mostly up to 57.1 µM; also: nearly all actives have a fitted effect of over 60% in size; also: potency is read from the fitted curve at half-maximal effect
Chain of Cytochrome P450 2D6 (Homo sapiens) (P10635 whole entry, looked up): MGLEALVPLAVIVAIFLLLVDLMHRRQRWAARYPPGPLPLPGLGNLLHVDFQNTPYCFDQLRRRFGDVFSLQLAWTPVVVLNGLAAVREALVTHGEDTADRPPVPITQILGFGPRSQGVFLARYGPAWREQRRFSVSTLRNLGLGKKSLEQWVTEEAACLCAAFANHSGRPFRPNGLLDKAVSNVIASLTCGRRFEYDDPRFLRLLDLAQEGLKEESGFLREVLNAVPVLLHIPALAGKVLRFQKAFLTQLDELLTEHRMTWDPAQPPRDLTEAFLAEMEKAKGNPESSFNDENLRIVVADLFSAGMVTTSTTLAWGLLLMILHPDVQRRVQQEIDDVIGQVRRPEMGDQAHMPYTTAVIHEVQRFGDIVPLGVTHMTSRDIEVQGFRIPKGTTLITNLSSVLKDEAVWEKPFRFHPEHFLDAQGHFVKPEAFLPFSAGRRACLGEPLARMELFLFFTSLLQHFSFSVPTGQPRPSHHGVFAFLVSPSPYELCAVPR
Method in brief: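 Luminescent read-out of luciferin formed by 5 nM human CYP2D6 demethylating 30 uM Luciferin-ME EGE (Km level) over 60 min at room temperature after NADPH regeneration addition. Data normalized to full inhibition by 1.43 uM quinidine.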

[20] = qHTS Assay for Identification of Small Molecule Agonists for Hypoxia Response Element Signaling Pathway (AID 914; active = well fitted activation curve with a large enough effect in the signal ratio, with a control signal flat, not every such curve was filed as active; the % refers to the signal ratio; also: % of control where 0% means no effect); conditions: ME-180 (cervical carcinoma) HRE-bla reporter, beta-lactamase ratio, CoCl2, 17 h; activation: stronger effect = higher value
Method in brief: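 Compounds in a titration series were added to ME-180 reporter cells alongside an EC50 level of CoCl2. After 17 hours, beta-lactamase activity was read as the 460nm/530nm emission ratio of CCF4, giving AC50 values.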

[21] = measured here: cell count channel max response
[22] = measured here: lipid channel max response

COc1ccccc1CNc1ncncc1-c1ccccc1C
active: Potency [2] 7.94 µM | Potency [10] 3.98 µM
5.51%: max response [13, 22]
inactive: Potency [1] > 11.4 µM | activity change, negative = inhibition [3] -19.5% | activity, negative = inhibition [4] 12.8% | Potency [5] > 46 µM | Potency [6] > 46 µM | Potency [7] | Potency [8] | Potency [9] | Potency [11] | outcome [12] | activity change, negative = inhibition [13] 9.38% | Potency [14] | outcome [15]
-3.12%: max response [13, 21]

c1cncc(CNc2nc(-c3ccc4c(c3)OCO4)nc3ccccc23)c1
18%: max response [13, 22]
10.1%: max response [13, 21]
inactive: Potency [1] > 11.4 µM | activity change, negative = inhibition [3] -3.4% | activity, negative = inhibition [4] -7.26% | Potency [5] > 46 µM | Potency [6] > 46 µM | Potency [7] | Potency [9] | Potency [11] | outcome [12] | activity change, negative = inhibition [13] 6.87% | outcome [15]
active: Potency [2] 0.1 µM | Potency [16] 0.316 µM

CN1CCCC2(CCN(C(=O)c3cccc(F)c3)CC2)C1
10.1%: max response [13, 22]
inactive: Potency [1] > 11.4 µM | activity change, negative = inhibition [17] -7.14% | activity, negative = inhibition [4] 6.64% | Potency [6] > 46 µM | Potency [7] | Potency [8] | Potency [16] | Potency [19] | activity change, negative = inhibition [13] 0.413% | outcome [15]
7.52%: max response [13, 21]
active: Potency [18] 20 µM

CN(C)Cc1ccccc1-c1ccc2ncnc(N3CCOCC3)c2c1
inactive: Potency [1] > 11.4 µM | activity change, negative = inhibition [3] 2.99% | activity, negative = inhibition [4] 12.4% | Potency [6] > 46 µM | Potency [7] | Potency [9] | Potency [11] | outcome [12] | activity change, negative = inhibition [13] 9.22% | Potency [14] | outcome [15]
17.3%: max response [13, 22]
active: Potency [2] 15.8 µM
6.66%: max response [13, 21]

COc1ccccc1CN1CCC2(CC1)CCN(S(C)(=O)=O)CC2
active: Potency [19] 0.02 µM
-18.2%: max response [13, 22]
-18.8%: max response [13, 21]
inactive: Potency [1] > 11.4 µM | Potency [2] | activity change, negative = inhibition [3] -27.6% | activity, negative = inhibition [4] -4.05% | Potency [6] > 46 µM | Potency [7] | Potency [8] | activity change, negative = inhibition [13] -1.09% | outcome [15]

CC(C)CN1CC2(CCN(S(=O)(=O)c3ccccc3)CC2)C1
-17.9%: max response [13, 21]
-14.3%: max response [13, 22]
inactive: Potency [1] > 11.4 µM | activity change, negative = inhibition [17] 6.33% | activity, negative = inhibition [4] -2.48% | Potency [6] > 46 µM | Potency [7] | Potency [8] | activation [20] 6.29% | activity change, negative = inhibition [13] -0.648% | outcome [15]
